Measurements published in PubChem BioAssay (Tox21).
Several values for one entry are separate records, joined by “and”; a condition that tells them apart may be missing. Identical values can stand only once. Results filed as inconclusive are left out. Entries that show only a call come without a potency. More than one record can exist for a structure, and the calls need not agree. Activity calls are given as the source filed them. Calls come from the whole dose curve; as a rule, active = well fitted cell-killing curve with a large enough effect in the repeat runs; inconclusive = weak or mixed curves, or effect the other way; inactive = no such curve, though single readings can be large or run the other way.

assay: qHTS assay to identify small molecule antagonists of the vitamin D receptor (VDR) signaling pathway - cell viability counter screen (AID 743225); details: VDR-bla HEK293T viability, CellTiter-Glo luminescence, 16 h; series mostly up to 61 µM; note: nearly all actives have a fitted effect of over 50% in size
Text: U.S. Tox21 Program National Center for Advancing Translational Sciences [NCATS] NIH Chemical Genomics Center [NCGC] U.S. Environmental Protection Agency [EPA] National Institutes of Environmental Health Sciences [NIEHS] National Toxicology Program [NTP] U.S. Food and Drug Administration [FDA] Tox21 Assay Overview: The vitamin D receptor (VDR), a member of nuclear hormone receptor superfamily, plays a critical role in calcium homeostasis and bone metabolism. It is also involved in cell differentiation and growth, and thrombogenicity. To identify the compounds that inhibit VDR signaling, the VDR-UAS-bla HEK 293T cell line (Invitrogen, Carlsbad, CA, USA) containing a beta-lactamase reporter gene under the control of an upstream activator sequence (UAS) was used to screen the Tox21 10K compound library. The cytotoxicity of the Tox21 compound library against the VDR-bla cell line was tested in parallel by measuring the cell viability using CellTiter-Glo assay (Promega, Madison, WI) in the same wells.
Tox21 Assay Protocol Summary: VDR-bla cells were dispensed at 2,000 cells/5 uL of assay medium per well into black wall/clear-bottom 1536-well plates using a Multidrop Combi (Thermo Fisher Scientific, Waltham, MA) dispenser. After the assay plates were incubated at a 37C and 5% CO2 for 4 h, 23 nL of compounds dissolved in DMSO, positive controls or DMSO only was transferred to the assay plate by a Pintool station (Kalypsys, San Diego, CA), followed by addition of 1 uL of 1-alpha, 25-Dihydroxy Vitamin D3 (3 nM, final concentration in the wells) using a Bioraptr Flying Reagent Dispenser (FRD) workstation (Beckman Coulter, Indianapolis, IN). The plates were incubated at 37C and 5% CO2 for 16 h, and then 1 uL of LiveBLAzerTM B/G FRET substrate was added using a Bioraptr FRD. The plates were incubated at room temperature for 2 h and fluorescence intensity was measured by an Envision plate reader (PerkinElmer, Shelton, CT). For cell viability readout that measures cytotoxicity, 3 ul/well of CellTiter-Glo reagent was added into the assay plates using a Bioraptr FRD. After 30 min incubation at room temperature, the luminescence intensity in the plates was measured using a ViewLux plate reader (PerkinElmer).
Potency is the fitted concentration of half-maximal effect.

| SMILES | Potency |
| --- | --- |
| CC1=C2C[C@H]3[C@@H](CC=C4C[C@@H](O)CC[C@@]43C)[C@@H]2CC[C@]12O[C@@H]1C[C@H](C)CN[C@H]1[C@H]2C | inactive |
| O=S(=O)(NS(=O)(=O)C(F)(F)F)C(F)(F)F | inactive |
| CC(C)Br | inactive |
| O.O.O.O.O.O.O.O=S(=O)([O-])[O-].[Co+2] | inactive |
| CNC(=O)O/N=C(\C)C(C)S(C)(=O)=O (stereo not given) | inactive |
| Cc1cccc(Cc2cnc[nH]2)c1C | inactive |
| [Cl-].[Cl-].[Sn+2] | inactive |
| Oc1ccc([C@H]2CNCc3c2ccc(O)c3O)cc1O | inactive |
| CCN(CC)C(=S)S | inactive |
| CC(=O)[O][Pb]([c]1ccccc1)([c]1ccccc1)[c]1ccccc1 | 0.977 µM (active) |
| C#CC1(O)CCCCC1 | inactive |
| Nc1nc(N)c(N)c(N)n1 | inactive |
| Clc1ccc(C2(Cn3cncn3)OCCO2)c(Cl)c1 | inactive |
| O=C(NC(=O)c1ccccc1Cl)Nc1ccc(OC(F)(F)F)cc1 | inactive |
| ClCBr | inactive |
| Brc1ccc(Oc2ccc(Br)cc2Br)c(Br)c1 | inactive |
| C=CCBr | inactive |
| ClC1=C(Cl)[C@]2(Cl)[C@@H]3[C@H]4C[C@H]([C@@H]5O[C@H]45)[C@@H]3[C@@]1(Cl)C2(Cl)Cl | inactive |
| CN(C)CCc1c[nH]c2ccccc12 | inactive |
| CNC(=O)Oc1cc(C)cc(C(C)C)c1 | inactive |

| SMILES | Potency |
| --- | --- |
| C1=CCC=C1 | inactive |
| CC(=O)[O-].CC(=O)[O-].O.O.[Zn+2] | inactive |
| CN/C(=N\[N+](=O)[O-])NCc1cnc(Cl)s1 | inactive |
| CCC(C)Br (stereo not given) | inactive |
| Cc1ccc2cc3c(ccc4ccccc43)c3c2c1CC3 | inactive |
| CC(Cc1ccccc1)N(C)Cc1ccco1 (stereo not given) | inactive |
| O=C1C(Cl)=C(Cl)C(=O)C(Cl)=C1Cl | 17.4 µM (active) |
| CCC(C)Nc1c([N+](=O)[O-])cc(C(C)(C)C)cc1[N+](=O)[O-] (stereo not given) | inactive |
| COc1ccc(Cc2nccc3cc(OC)c(OC)cc23)cc1OC | inactive |
| N#CSCc1ccccc1 | inactive |
| O=C(NC(=O)c1c(F)cccc1F)Nc1ccc(Oc2ccc(C(F)(F)F)cc2Cl)cc1F | inactive |
| CCCC[N+]1(C)CCCC1 (tested in a mixture with another compound) | inactive |
| CCC(OC(C)=O)C(CC(C)NC)(c1ccccc1)c1ccccc1 (stereo not given) | 44 µM (active) |
| C=Cc1cccc(CCl)c1 | inactive |
| c1ccc(Nc2ccc(Nc3ccccc3)cc2)cc1 | inactive |
| Cc1cnc2c(C(=O)O)c(Cl)ccc2c1 | inactive |
| Cc1cc(C2CC2)nc(Nc2ccccc2)n1 | inactive |
| N#CC(C#N)=NNc1cccc(Cl)c1 | 8.71 µM (active) |
| CCCCCCCCCCCCCCn1cc[n+](C)c1 | 27.6 µM (active) and 43.2 µM (active) and inactive |
| CC(Cl)CCl (stereo not given) | inactive |
